Measured values as given in PubChem BioAssay (Tox21).
Where “and” joins values, the source holds several entries; their conditions need not be identical. Equal values may be shown once. Records with an inconclusive call do not appear. Entries that show only a call come without a potency. More than one record can exist for a structure, and the calls need not agree. Calls of active or inactive are those of the source. Unless noted, calls come from the whole dose curve; as a rule, active = well fitted curve in the direction sought with a large enough effect in the repeat runs; inconclusive = weak or mixed curves; inactive = no such curve, though single readings can be large; an effect the other way counts as inactive or inconclusive.

Assays:
[1] = qHTS assay for small molecules that induce genotoxicity in human embryonic kidney cells expressing luciferase-tagged ATAD5 (AID 651632); note: nearly all actives have a fitted effect of over 15% in size; note: potency is the fitted concentration of half-maximal effect
How it was run: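 Concentration-response screen for ATAD5 upregulation in HEK293T luciferase reporter cells; 16 hr treatment at 37C, then luminescence after 30 min with Amplite at room temperature.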

[2] = qHTS assay for small molecule agonists of the p53 signaling pathway - cell viability (AID 651633; calls by dose curve; note: nearly all actives have a fitted effect of over 30% in size; note: potency is the fitted concentration of half-maximal effect)
How it was run: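 p53RE-bla cells were treated with compound for 16 hours at 37 C. Cytotoxicity was then measured as CellTiter-Glo luminescence after 30 min at room temperature.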

[3] = qHTS assay for small molecules that induce genotoxicity in human embryonic kidney cells expressing luciferase-tagged ATAD5 - cell viability (AID 651634; calls by dose curve; note: nearly all actives have a fitted effect of over 25% in size; note: potency is the fitted concentration of half-maximal effect)
How it was run: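 15.5 hr compound or vehicle exposure of HEK293T cells expressing luciferase-tagged ATAD5 at 37C; live-cell protease activity is read by fluorescence after 30 min of CellTiter-Fluor.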

[4] = qHTS assay for small molecule disruptors of the mitochondrial membrane potential - cell viability (AID 720634; calls by dose curve; note: nearly all actives have a fitted effect of over 20% in size; note: potency is the fitted concentration of half-maximal effect)
How it was run: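 In this qHTS format, HepG2 cells plated overnight were pinned with compound, incubated 1 hr, and assayed for ATP luminescence with CellTiter-Glo after m-MPI dye addition.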

[5] = qHTS assay for small molecule disruptors of the mitochondrial membrane potential (AID 720635); note: potency is the fitted concentration of half-maximal effect
How it was run: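 HepG2 cells exposed to compound 1 hr at 37C, then Mito-MPS dye 30 min. Ratio read of aggregate (540/590 nm) versus monomer (490/535 nm) fluorescence.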

[6] = qHTS assay to test for compound auto fluorescence at 590 nm (red) in HepG2 cells (AID 720674)
How it was run: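 HepG2 cells, 2,000 per well in MEM with 10% FBS, attached overnight at 37 C, then got 23 nL compound or DMSO. After 1 hr at 37 C, 5% CO2, red fluorescence was read at 540/590 nm against Rose Bengal sodium as reference.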

[7] = qHTS assay to test for compound auto fluorescence at 535 nm (green) in HepG2 cells (AID 720675)
[8] = qHTS assay to test for compound auto fluorescence at 460 nm (blue) in HEK293 cells (AID 720678); note: potency is the fitted concentration of half-maximal effect
How it was run: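 Auto fluorescence in the blue band was quantified as triamterene equivalency. HEK293 cells were seeded at 2,000/well, dosed after a 4-5 hr attachment, and kept overnight at 37C before the 405/460 nm reading.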

[9] = qHTS assay to test for compound auto fluorescence at 590 nm (red) in HEK293 cells (AID 720679)
How it was run: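 Autofluorescence equivalency to Rose Bengal sodium, 540/590nm, in HEK293 cells exposed overnight to 23 nL compound per well.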

[10] = qHTS assay for small molecule agonists of the p53 signaling pathway (AID 651631; calls by dose curve; note: nearly all actives have a fitted effect of over 15% in size; note: potency is the fitted concentration of half-maximal effect)
How it was run: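 Agonist mode screen using a stably integrated beta-lactamase gene under p53 response elements in HCT-116 cells. Compound exposure lasts 16 h at 37 °C; fluorescence intensity is measured following 2 h FRET substrate loading.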
Tags give direction and shape of the fitted curve or compound fluorescence and quenching.

SMILES	Potency [1]	Potency [2]	Potency [3]	Potency [4]	Potency [5]	outcome [6]	Potency [7]	Potency [8]	outcome [9]	Potency [10]	fluorescence, relative to Rose Bengal [6]	fluorescence, % of fluorescein control [7]	fluorescence, % of triamterene [8]	fluorescence, % of fluorescent control [9]
CCn1c2ccccc2c2cc(N)ccc21	inactive	inactive	inactive	inactive	27 µM (active) and 24.3 µM (active) and 7.7 µM (active)	inactive	inactive	inactive	inactive	–	–	–	–	–
CC(C)(C)NC(=O)[C@@H]1CN(Cc2cccnc2)CCN1C[C@@H](O)C[C@@H](Cc1ccccc1)C(=O)N[C@H]1c2ccccc2C[C@H]1O	–	–	–	13.3 µM (active) and inactive	7.5 µM (active)	inactive	inactive	inactive	inactive	inactive	–	–	–	–
COc1nc(C)nc(Cl)c1NC1=NCCN1	inactive	inactive	inactive	inactive	inactive	–	–	–	–	–	0.0093% [at 18.6 µM] (inactive)	-0.17% [at 18.6 µM] (inactive)	0.0425% [at 18.6 µM] (inactive)	-0.0076% [at 18.6 µM] (inactive)
CCCCCC(=O)O[C@]1(C(C)=O)CC[C@H]2[C@@H]3CCC4=CC(=O)CC[C@]4(C)[C@H]3CC[C@@]21C	inactive	26.6 µM (active) and 54.1 µM (active)	inactive	inactive	11.9 µM (active) and 15.2 µM (active)	inactive	inactive	inactive	inactive	–	–	–	–	–
O=C(OCc1ccccc1)c1ccc(O)cc1	–	inactive	inactive	–	13.3 µM (active) and 15.4 µM (active)	inactive	inactive	inactive	inactive	inactive	–	–	–	–
Nc1ccc2cc3ccccc3cc2c1	27.8 µM (active)	inactive	inactive	inactive	1.39 µM (active) and 1.37 µM (active)	inactive	inactive	44.7 µM [fluorescent] (active)	inactive	–	–	–	–	–
COc1ccc(Cc2cnc(N)nc2N)cc1OC	inactive	inactive	inactive	inactive	inactive	inactive	inactive	inactive	inactive	–	–	–	–	–
BrC1CCC(Br)C(Br)CCC(Br)C(Br)CCC1Br (stereo not given)	inactive	15.3 µM (active) and 25.9 µM (active)	inactive	inactive	3.84 µM (active) and 9.19 µM (active)	inactive	inactive	inactive	inactive	–	–	–	–	–
CC(N)=O	inactive	inactive	inactive	inactive	inactive	inactive	inactive	inactive	inactive	–	–	–	–	–
CC(C)CCOC(=O)c1ccc(N(C)C)cc1	13.3 µM (active)	inactive	inactive	–	–	inactive	inactive	inactive	inactive	inactive	–	–	–	–
CCCN[C@H]1CCc2nc(N)sc2C1	–	inactive	inactive	inactive	inactive	inactive	inactive	inactive	inactive	inactive	–	–	–	–
Cc1c(O)cccc1C(=O)N[C@@H](CSc1ccccc1)[C@H](O)CN1C[C@H]2CCCC[C@H]2C[C@H]1C(=O)NC(C)(C)C	inactive	21.1 µM (active)	21.1 µM (active) and 23.7 µM (active)	inactive	10.6 µM (active) and 7.49 µM (active)	inactive	inactive	inactive	inactive	–	–	–	–	–
CN(C)c1ccc2nc3ccc(=[N+](C)C)cc-3sc2c1	inactive	3.35 µM (active)	11.9 µM (active) and 2.94 µM (active) and 48.6 µM (active)	10.6 µM (active) and 23.4 µM (active) and 61.1 µM (active)	2.37 µM (active) and 830 nM (active) and 1.37 µM (active)	inactive	inactive	inactive	inactive	–	–	–	–	–
CC(=O)CC(=O)Nc1ccc2[nH]c(=O)[nH]c2c1	inactive	inactive	inactive	inactive	inactive	inactive	inactive	inactive	inactive	–	–	–	–	–
N[C@@H]1CONC1=O	inactive	inactive	inactive	inactive	inactive	inactive	inactive	inactive	inactive	–	–	–	–	–
CC(C)(C)c1cc(C(C)(C)C)c(O)c(C(C)(C)C)c1	inactive	34.4 µM (active)	inactive	inactive	17.2 µM (active) and 27.3 µM (active)	inactive	inactive	inactive	inactive	–	–	–	–	–
O=Nc1ccc(Nc2ccccc2)cc1	–	–	48.8 µM (active)	–	21.8 µM (active)	inactive	inactive	inactive	inactive	27.4 µM (active)	–	–	–	–
CC1COc2c(N3CCN(C)CC3)c(F)cc3c(=O)c(C(=O)O)cn1c23 (stereo not given)	inactive	inactive	inactive	–	–	inactive	inactive	inactive	inactive	inactive	–	–	–	–

SMILES	Potency [1]	Potency [2]	Potency [3]	Potency [4]	Potency [5]	outcome [6]	Potency [7]	Potency [8]	outcome [9]	Potency [10]	fluorescence, relative to Rose Bengal [6]	fluorescence, % of fluorescein control [7]	fluorescence, % of triamterene [8]	fluorescence, % of fluorescent control [9]
CCOc1ccc2c(c1)C(C)=CC(C)(C)N2	inactive	inactive	inactive	inactive	inactive	inactive	inactive	inactive	inactive	–	–	–	–	–
Oc1c(Cl)cc(Cl)cc1Sc1cc(Cl)cc(Cl)c1O	inactive	–	11.9 µM (active) and 30.7 µM (active) and 48.6 µM (active)	13.7 µM (active) and inactive	–	inactive	inactive	inactive	inactive	11.9 µM (active) and 34.9 µM (active) and 21.7 µM (active)	–	–	–	–
C=CC(=O)OCCCCCCOC(=O)C=C	–	inactive	31 µM (active)	inactive	inactive	inactive	inactive	inactive	inactive	11 µM (active)	–	–	–	–
O=C(Cl)c1cccc(C(=O)Cl)c1	inactive	inactive	inactive	inactive	inactive	inactive	inactive	inactive	inactive	–	–	–	–	–
NC(=Nc1ccccc1)Nc1ccccc1	15 µM (active)	inactive	inactive	inactive	3.35 µM (active) and 15.4 µM (active)	inactive	inactive	inactive	inactive	–	–	–	–	–
CNCCC(Oc1ccc(C(F)(F)F)cc1)c1ccccc1 (stereo not given)	–	60.3 µM (active)	inactive	–	–	inactive	inactive	inactive	inactive	53.8 µM (active)	–	–	–	–
CCCOC(=O)c1cc(O)c(O)c(O)c1	inactive	inactive	inactive	inactive	23.7 µM (active) and 48.3 µM (active) and 48.6 µM (active)	inactive	inactive	inactive	inactive	–	–	–	–	–
C1COC(NC(C2CC2)C2CC2)=N1	inactive	inactive	inactive	inactive	inactive	inactive	inactive	inactive	inactive	–	–	–	–	–
CCC(C)(Oc1ccc(C2(c3ccc(OC(C)(CC)C(=O)O)cc3)CCCCC2)cc1)C(=O)O (stereo not given)	inactive	inactive	inactive	inactive	inactive	inactive	inactive	inactive	inactive	–	–	–	–	–
CC(=O)Nc1ccc(C(=O)CCl)cc1	inactive and 24.3 µM (active)	inactive and 30.6 µM (active)	–	inactive and 27.3 µM (active)	inactive and 27.3 µM (active)	inactive	inactive	inactive	inactive	inactive and 24.3 µM (active)	–	–	–	–
CC(C)(c1ccccc1)c1ccc(Nc2ccc(C(C)(C)c3ccccc3)cc2)cc1	inactive	inactive	inactive	inactive	21.7 µM (active) and 27.3 µM (active)	inactive	inactive	inactive	inactive	–	–	–	–	–
c1cc(C(c2ccc(OCC3CO3)cc2)C(c2ccc(OCC3CO3)cc2)c2ccc(OCC3CO3)cc2)ccc1OCC1CO1 (stereo not given)	inactive	inactive	inactive	inactive	inactive	inactive	inactive	inactive	inactive	–	–	–	–	–
CCCCCCC(O)CCCCCCCCCCC(=O)O (stereo not given)	inactive	inactive	inactive	inactive and 54.5 µM (active)	inactive and 54.5 µM (active)	inactive	inactive	inactive	inactive	–	–	–	–	–
CCCCC(CC)COC(=O)CC(C(=O)OCC(CC)CCCC)S(=O)(=O)O (stereo not given)	inactive	29.8 µM (active) and 58.8 µM (active) and 61.1 µM (active)	inactive	inactive	58.8 µM (active)	inactive	inactive	inactive	inactive	–	–	–	–	–
O	–	inactive	inactive	inactive	31 µM (active)	inactive	inactive	inactive	inactive	inactive	–	–	–	–
CCC(=O)/C=C/C1C(C)=CCCC1(C)C (stereo not given)	inactive	inactive	inactive	inactive	27.3 µM (active)	inactive	inactive	inactive	inactive	–	–	–	–	–
CCCCCCCCCCCCc1ccccc1O	inactive	26.9 µM (active) and 24.3 µM (active)	30.6 µM (active)	inactive	2.14 µM (active) and 2.43 µM (active)	inactive	inactive	inactive	inactive	–	–	–	–	–
